Assay [1] in a line: blockers of polyQ-driven CASP3 activation – cell-based (AID 1583). The following applies: polyglutamine-induced caspase-3 activation, cell assay; stronger effect = higher value;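 tested at 10 µM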.
Assay [2] can be described thus: yeast 75Q aggregation reduction – 75Q-TubU reporter (AID 1593). The following applies: Yeast 75Q polyglutamine aggregation reporter.
A short description of assay [3]: restoration of touch response, mutant HTT neurons – whole organism, C. elegans mechanosensory neurons, N-terminal huntingtin (AID 1599). To be noted: C. elegans polyQ-huntingtin mechanosensory neurons, stronger effect = higher value.
The nature of assay [4]: blockers of cytochrome c efflux from mitochondria – biochemical, purified mitochondria (AID 1603).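 Also: mouse liver mitochondria challenged with calcium chloride; signal normalized to the plate average as 100%.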 To be noted: stronger effect = lower value.
A short description of assay [5]: polyglutamine aggregate formation blockers (AID 1604). To be noted: polyglutamine-induced protein aggregation inhibition assay; stronger effect = higher value; tested at 2.5 µM.
Assay [6] is described as follows: glutamate transport activators, MN-1 cells, MN-1 cell line (AID 1612).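 Also: tested at 1 µM final; 0% = mean of DMSO vehicle wells on each plate; positive means more glutamate uptake than control and negative means less.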 To be noted: MN-1 motor neuron cells, stronger effect = higher value.
Assay [7] can be described thus: GFP-Q80 aggregate reduction, neuronal-like cells, cell-based, NGF-treated PC12, GFPQ80 (AID 1614).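 Also: lower means fewer inclusions and 0 means no inclusions at all.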 The following applies: PC12 NGF-treated GFP-polyQ80 inclusion reduction.
Assay [8] can be described thus: 75Q-TubH aggregate inhibition, S. cerevisiae, yeast (AID 1616). To be noted: S. cerevisiae 75Q-TubH polyglutamine aggregation suppression; stronger effect = higher value.
The nature of assay [9]: growth inhibition, single agents and combos, LFS_MB_1R, cell-based, cisplatin or BGB combos, synergistic combos for chromothripsis tumors (AID 1671452).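 Also: cells exposed for 96 hours before readout.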 To be noted: LFS_MB_1R medulloblastoma cells, stronger effect = higher value.
Assay [10] is described as follows: growth inhibition, single agents and combos, CRL2098, cell-based, BGB or cisplatin IC20 combos, synergistic combos for chromothripsis tumors (AID 1671454).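 Also: cells exposed for 96 h before readout; 0% = vehicle DMSO and 100% = killing by high DMSO.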 The following applies: CRL2098 osteosarcoma cells, drug combinations, stronger effect = higher value.
The nature of assay [11]: growth inhibition, single agents and combos, HD-MB03, cell-based, BGB or cisplatin IC20 combos, synergistic combos for chromothripsis tumors (AID 1671455; in the data active = inhibition above about 83%;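 also: 0% = vehicle DMSO and 100% = high DMSO as cytotoxic control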). To be noted: HD-MB03 medulloblastoma cells, stronger effect = higher value.
Assay [12] can be described thus: growth inhibition, single agents and combos, UWB1.289, cell-based, BGB or cisplatin combos, synergistic combos for chromothripsis tumors (AID 1671456).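 Also: cells exposed to compound for four days; 0% = vehicle DMSO and 100% = killing by high DMSO.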 To be noted: UWB1.289 ovarian carcinoma cells, stronger effect = higher value.
A short description of assay [13]: growth inhibition, single agents and combos, LFS_MB_2R, cell-based, cisplatin combos, synergistic combos for chromothripsis tumors (AID 1671457).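 Also: cells exposed to compound for four days before readout.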 To be noted: LFS_MB_2R medulloblastoma cells, stronger effect = higher value.
Assay [14] is described as follows: UWB1.289_BRCA1 ovarian cancer growth, cell-based, BGB or cisplatin combinations (AID 1671459). To be noted: UWB1.289 BRCA1 ovarian carcinoma, drug combinations, stronger effect = higher value.
Assay [15] can be described thus: drug combination toxicity in non-malignant astrocytes – cell-based, BGB or cisplatin IC20 combos, cytotoxicity control for chromothriptic childhood tumor combination screen (AID 1671460).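 Also: cells exposed to compounds for 96 hours before viability readout; 0% = vehicle and 100% = killing control.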 The following applies: Human astrocytes, viability inhibition, drug combinations, at 0.5 µM, stronger effect = higher value.
The target of assay [16] is ATP-dependent translocase ABCB1 (Homo sapiens) (UniProt P08183). The experiment in a line: P-glycoprotein substrate transport blockade – cell-based (AID 377; in the data active = fluorescence slope change above about 50%). The following applies: MDR1-expressing cells, fluorescent substrate accumulation slope; stronger effect = higher value; concentration not given here.
[17] abbreviates: measured here: combination with cisplatin, at 0.5 µM.
Where [18] appears, read: measured here: combination with cisplatin, at 5 µM.

SMILES strings stand for the structures. Records with an inconclusive call do not appear. For part of these data: Potency and affinity values are given separately. Activity calls are given as the source filed them. Rule as the data show it, unless noted: active = inhibition above about 80%; inactive = the rest.

ATP-dependent translocase ABCB1 (Homo sapiens), sequence (P08183 whole entry, looked up): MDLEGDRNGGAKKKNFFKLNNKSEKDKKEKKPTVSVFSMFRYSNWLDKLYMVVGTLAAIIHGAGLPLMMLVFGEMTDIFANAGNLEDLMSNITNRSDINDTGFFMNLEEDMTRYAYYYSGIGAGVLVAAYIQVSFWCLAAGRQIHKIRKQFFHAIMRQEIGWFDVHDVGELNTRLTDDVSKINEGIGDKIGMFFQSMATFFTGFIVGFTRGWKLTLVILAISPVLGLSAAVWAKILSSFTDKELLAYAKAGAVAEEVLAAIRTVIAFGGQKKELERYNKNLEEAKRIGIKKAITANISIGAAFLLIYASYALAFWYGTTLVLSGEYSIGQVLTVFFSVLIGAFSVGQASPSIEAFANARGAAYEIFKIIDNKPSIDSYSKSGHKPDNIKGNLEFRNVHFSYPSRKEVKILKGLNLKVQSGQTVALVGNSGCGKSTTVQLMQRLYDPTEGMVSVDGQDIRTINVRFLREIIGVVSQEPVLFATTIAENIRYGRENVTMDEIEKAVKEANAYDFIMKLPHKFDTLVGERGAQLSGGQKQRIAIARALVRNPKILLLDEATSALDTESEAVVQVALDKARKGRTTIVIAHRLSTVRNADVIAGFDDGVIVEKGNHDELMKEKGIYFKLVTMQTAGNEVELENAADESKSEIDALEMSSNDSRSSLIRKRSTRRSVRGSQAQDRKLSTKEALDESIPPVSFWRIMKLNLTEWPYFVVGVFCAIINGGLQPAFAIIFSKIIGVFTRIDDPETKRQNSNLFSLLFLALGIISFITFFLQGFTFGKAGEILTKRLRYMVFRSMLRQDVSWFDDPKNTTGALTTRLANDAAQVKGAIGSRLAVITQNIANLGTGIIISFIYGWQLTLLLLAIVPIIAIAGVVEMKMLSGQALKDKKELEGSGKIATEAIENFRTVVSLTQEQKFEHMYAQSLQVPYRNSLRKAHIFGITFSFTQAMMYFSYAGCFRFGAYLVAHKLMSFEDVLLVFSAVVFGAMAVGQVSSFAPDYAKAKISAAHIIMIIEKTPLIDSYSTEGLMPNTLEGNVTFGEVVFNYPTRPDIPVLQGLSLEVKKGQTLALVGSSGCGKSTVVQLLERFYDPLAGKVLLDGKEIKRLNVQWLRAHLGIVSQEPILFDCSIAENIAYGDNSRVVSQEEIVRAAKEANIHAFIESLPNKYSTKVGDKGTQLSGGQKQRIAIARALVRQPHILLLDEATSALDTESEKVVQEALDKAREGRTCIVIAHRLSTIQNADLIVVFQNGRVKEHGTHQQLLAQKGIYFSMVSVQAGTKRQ

Regarding `CC(C)=CCC/C(C)=C/CO`, in assay [1], the inhibition is 23.2%. In addition, the score in [2] is 1.12. The rescue above control in [3] came out at 3.94. In addition, the cytochrome c release ratio in assay [4] came to 1.17. In addition, the inhibition of aggregation in assay [5] amounted to 60.6%. The glutamate uptake change in assay [6] came to 5.29%. Moreover, the inclusion score in assay [7] turned out to be 2. Further, the aggregation suppression score in [8] came to 1.02.

As for `CC[C@@H](CO)NCCN[C@@H](CC)CO`, the inhibition in [1] was -11.7%. This compound showed a score in [2] of 1.09. This compound returned a rescue above control in assay [3] of 2.87. For the same compound, the cytochrome c release ratio in assay [4] was determined as 1.07. Moreover, in assay [5], the inhibition of aggregation worked out at 43.6%. The glutamate uptake change in [6] was -22.3%. Further, the inclusion score in assay [7] came out at 2. For the same compound, the aggregation suppression score in assay [8] was determined as 1.18.

For `O=C(O)CN(CC(=O)O)Cc1cc2c(-c3ccccc3C(=O)O)c3cc(CN(CC(=O)O)CC(=O)O)c(=O)cc-3oc2cc1O`, the inhibition in assay [1] was -215%. Besides, the score in assay [2] stood at 1.05. This compound came in with a rescue above control in assay [3] of -5.14. Moreover, the cytochrome c release ratio in assay [4] turned out to be 0.86. Besides, the inhibition of aggregation in assay [5] came out at 0%. For the same compound, the glutamate uptake change in [6] worked out at 13.5%. Further, the inclusion score in assay [7] turned out to be 0. For the same compound, in assay [8], the aggregation suppression score came to 0.687.

With `Nc1ncn([C@H]2C[C@H](O)[C@@H](CO)O2)c(=O)n1`, the inhibition in [9] (at 0.5 µM) is -7.33% (inactive); in [9] (measured here: combination with BGB IC40, at 0.05 µM), -12.1%; in [9] (setting [17]) it was -1.56%; in assay [9] (setting [18]), -10.1%; in assay [10] (at 0.5 µM), -25.9% (inactive); in assay [10] (measured here: combination with BGB at IC20, at 0.5 µM), -12.6%. The inhibition in [10] (measured here: combination with cisplatin at IC20, at 0.5 µM) is -67.9%; in assay [11] (at 0.5 µM), 30.9% (inactive); in assay [11] (measured here: combo with BGB at IC20, at 0.5 µM), 47.3%; in [11] (measured here: combo with cisplatin at IC20, at 0.5 µM) it was 31.6%; in assay [12] (at 0.5 µM), 16.5% (inactive); in assay [12] (measured here: inhibition with BGB combination, at 0.05 µM) it was 5.24%. For the same compound, the inhibition is -1.44% in assay [12] (measured here: inhibition with cisplatin combination, at 0.05 µM); -4.56% (inactive) in assay [13] (at 0.5 µM); -4.46% in assay [13] (setting [17]); 0.176% in assay [13] (setting [18]); 32.1% in assay [14] (BGB combination, concentration series, at 5 µM); 25% (inactive) in [14] (at 0.5 µM). Moreover, the inhibition in assay [14] (cisplatin combination, concentration series, at 5 µM) is 40.5%; in [15], 26.9% (inactive); in [15] (measured here: combo with BGB IC20) it was 27.2%; in [15] (measured here: combo with cisplatin IC20) it was 20.4%.

For the compound `CCN(CC)CCOc1ccc2c(c1)C(=O)c1cc(OCCN(CC)CC)ccc1-2`, in assay [1], the inhibition was -90.6%. The score in assay [2] came to 1.3. In addition, the rescue above control in [3] is -4.59. Further, the cytochrome c release ratio in assay [4] was 0.81. For the same compound, in assay [5], the inhibition of aggregation was 63.2%. Further, the glutamate uptake change in assay [6] stood at 22.5%. In [8], this compound came in with an aggregation suppression score of 1.61.

Take `CN(C)CCCOc1nn(Cc2ccccc2)c2ccccc12`: the fluorescence slope change in assay [16] is 153% (active).

On to `COc1cc(N)c(Cl)cc1C(=O)NC1CCN(CCCOc2ccc(F)cc2)CC1OC` (stereo not drawn), for which the fluorescence slope change in [16] was 62% (active).

Regarding `CC(=O)NC(Cc1ccccc1)C(=O)O` (stereo not drawn), in assay [1], the inhibition was found to be 6.15%. In assay [2], this compound registered a score of 1.35. In assay [3], this compound gave a rescue above control of 4.38. Also, in assay [4], the cytochrome c release ratio was determined as 0.42. For the same compound, the inhibition of aggregation in [5] was found to be 85.9%. Also, the glutamate uptake change in [6] was found to be 12.1%. This compound also returned an inclusion score in assay [7] of 2. The same compound came in with an aggregation suppression score in assay [8] of 1.23.

Source of the values: PubChem BioAssay.
